The list is not random: actives were taken first. Their share in the collection is about 3.4%.
PP5 primary – inhibitors of human protein phosphatase 5 (PP5); P53041; purified PP5c, OMFP substrate fluorescence; inhibition, % at 6.7 µM; 320,000 compounds, 0.18% hits; AID 1987;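 active means inhibition above the campaign's mean inhibition across all tested compounds plus 3 SD, cut at about 9.5% in these data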
PP1 inh – PP1-alpha (human) inhibition in PP5 counter-screen; inhibition, % at 6.7 µM; 320,000 compounds, 0.9% hits; purified PP1alpha, OMFP fluorescence;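 active means inhibition above the mean inhibition of all tested compounds plus 3 SD, computed separately for each screening campaign, cut at about 15% in these data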
PAFAH1B2 FP inh – blocks human PAF acetylhydrolase 1b catalytic subunit 2; AID 492953; recombinant PAFAH1B2, FP-rhodamine activity probe, fluorescence polarization; inhibition, % at 3.39 µM; 340,000 compounds, 1.2% hits;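 active means inhibition above the mean of all tested compounds plus 3 SD, cut at about 24% in these data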
Target sequence (P68402 whole entry, looked up): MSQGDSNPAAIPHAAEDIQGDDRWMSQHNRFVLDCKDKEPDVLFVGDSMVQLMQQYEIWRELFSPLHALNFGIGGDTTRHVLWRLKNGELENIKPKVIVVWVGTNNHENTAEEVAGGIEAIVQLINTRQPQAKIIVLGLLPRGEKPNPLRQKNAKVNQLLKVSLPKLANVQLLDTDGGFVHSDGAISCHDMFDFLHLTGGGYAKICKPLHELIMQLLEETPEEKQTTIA
PAFAH1B3 inh – PAFAH1B3 (human) inhibition; Q15102; recombinant PAFAH1B3, FP-rhodamine probe, fluorescence polarization; inhibition, % at 3.39 µM; 340,000 compounds, 0.28% hits; AID 492972;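 active means inhibition above the screen-wide average of all tested compounds plus 3 SD, cut at about 25% in these data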
Target sequence (Q15102 whole entry, looked up): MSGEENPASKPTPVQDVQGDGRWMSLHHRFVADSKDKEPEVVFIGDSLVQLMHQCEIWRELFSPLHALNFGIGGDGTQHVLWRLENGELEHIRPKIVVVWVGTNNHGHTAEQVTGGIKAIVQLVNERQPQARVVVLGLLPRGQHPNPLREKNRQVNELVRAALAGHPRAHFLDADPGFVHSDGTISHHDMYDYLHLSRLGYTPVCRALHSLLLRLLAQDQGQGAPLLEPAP
pPAFAH inh – inhibitors of human plasma PAF acetylhydrolase (pPAFAH). Q13093. recombinant pPAFAH, FP-rhodamine probe fluorescence polarization. inhibition, % at 3.39 µM. 330,000 compounds, 1.5% hits. AID 463082;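 active means inhibition above the mean inhibition across the screen plus 3 SD, cut at about 25% in these data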;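 further: inhibitors block binding of the rhodamine activity-based probe so polarization drops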
PAFAH2 FP inh – inhibitors of human PAFAH2; recombinant PAFAH2, FP-rhodamine activity probe, fluorescence polarization; AID 492956; 340,000 compounds, 0.99% hits; Q99487; inhibition, % at 3.39 µM;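 active means inhibition above the mean over all tested compounds plus 3 SD, cut at about 30% in these data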;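 further: inhibitors block probe labeling of enzyme so polarization drops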
A number is an active result; n = inactive; x = not tested or not shown; ! = not confirmed by another sample.

SMILES	PP5 primary	PP1 inh	PAFAH1B2 FP inh	PAFAH1B3 inh	pPAFAH inh	PAFAH2 FP inh
O=C(/C=C/c1ccc(S(=O)(=O)NCc2ccco2)cc1)NCc1cccc(Cl)c1	n	n	n	n	29	n
O=C(COC(=O)Cc1ccc(Cl)cc1)Nc1c(F)cccc1F	n	n	n	n	n	n
COc1ccccc1NC(=O)CN1C(=O)C(C)Oc2ccccc21 (stereo not drawn)	n	n	n	n	n	n
COc1cc(-c2nc(-c3ccc4c(c3)-c3ccccc3S4(=O)=O)c(-c3ccccc3)[nH]2)cc(OC)c1O	n	n	n	n	27	n
Cc1ccc(C)c(S(=O)(=O)N2CCN(CC(=O)N3CCc4ccccc4C3)CC2)c1	n	n	n	n	n	n
CC(c1ccccc1)N1CC(C(=O)NC2CCCC2)CC1=O (stereo not drawn)	n	n	n	n	n	n
O=C(Nc1ccc2ncccc2c1)Nc1ccc2ncccc2c1	n	n	n	n	n	n
N#Cc1c(SCC(N)=O)nsc1SCc1ccc(Cl)cc1	n	n	29.7	n	n	n
S=c1[nH]nc(-c2cc(-c3ccco3)[nH]n2)n1-c1ccccc1Cl	n	n	n	n	29	n
CCn1cc(C(=O)Nc2cccc(C(=O)OC)c2)c(=O)c2ccc(C)nc21	n	n	n	n	n	n
O=C(CCc1nc2ccccc2[nH]1)Nc1ccccc1F	n	n	n	n	n	n
COc1ccc(C(=O)NCC(=O)OCC(=O)NC2CCCC2)cc1	n	n	n	n	n	n
CCCCCCCCOC(=O)/C=C/c1c(C)[nH]c(=O)[nH]c1=O	n	n	n	n	n	n
O=C(Nc1ccc(C(=O)N2CCCC2)cc1)Nc1ccc(Cl)cc1Cl	n	n	n	n	n	n
O=C(CSc1ccc(Cl)cc1)NCc1ccncc1	n	n	29	n	n	n
Cc1c(CCC(=O)O)c(=O)oc2cc(OCc3cccc(F)c3)ccc12	n	n	n	n	n	n
CC(C)C(=O)NC(C)C(c1cccs1)N1CCN(c2ccccc2)CC1 (stereo not drawn)	n	n	n	n	n	n
Cc1ccc(S(=O)(=O)Nc2ccc(NC(=O)CN3CCCCC3)c(Cl)c2)cc1	n	n	n	n	26.2	n
O=C(O)c1ccc(CSc2nnc(-c3ccncc3)n2CC2CCCO2)cc1 (stereo not drawn)	n	n	n	n	n	n
CC1CCN(C(=O)C2CCN(S(=O)(=O)c3cccnc3)CC2)CC1	n	n	n	n	n	n
Cc1ccc(S(=O)(=O)N2CCC(=O)CC2c2ccccc2)cc1 (stereo not drawn)	x	x	n	n	x	n
Cc1[nH]n(-c2ccccc2)c(=O)c1C=Nc1cccc2cccnc12	n	16	n	n	n	n
Cc1ccc(-c2nc(Nc3cccc(O)c3)c3ccccc3n2)cc1	n	n	n	n	n	n
O=C(CCc1nnc(CCCc2ccccc2)o1)NCCc1ccccc1	n	n	24.4	n	n	n
CCC(=O)NC(=S)Nc1cccc(Cl)c1N1CCCC1	n	n	n	n	n	n
SMILES	PP5 primary	PP1 inh	PAFAH1B2 FP inh	PAFAH1B3 inh	pPAFAH inh	PAFAH2 FP inh
NC(=O)c1ccc(NC(=O)COC(=O)CC2CC3CCC2C3)cc1 (stereo not drawn)	x	x	n	n	n	n
N#C/C(=C/c1ccco1)C(N)=S	n	n	n	n	33	34
Cc1cc(C)nc(NNS(=O)(=O)c2ccc(F)c(Cl)c2)n1	n	n	n	n	n	n
O=C1CSC(c2ccc([N+](=O)[O-])cc2)N1C1CCCCC1 (stereo not drawn)	n	n	27.4	n	n	n
COc1ccc(N2CCN(C(=O)c3ccc(CSc4ccccc4)cc3)CC2)cc1	n	n	25.9	n	n	n
Nc1ccc(-c2nc3ccc(N)cc3[nH]2)cc1	n	n	n	n	n	n
COc1ccc(C(=O)Oc2c(CN3CCOCC3)cc(Cl)c3cccnc23)cc1	n	n	n	n	n	n
CC(NC(=O)COC(=O)c1ccc(N(C)C)cc1)c1ccccc1 (stereo not drawn)	n	n	n	n	33	79
CC(=O)N1CCN(c2ccc(NCc3ccccc3)cc2)CC1	n	n	n	n	32.2	n
O=C(Cc1cc(=O)[nH][nH]1)N/N=C/C(Cl)=C/c1ccccc1	n	n	n	n	26.5!	n
Cc1cc(N2CCCC2=O)cc(C)c1S(=O)(=O)NCCOc1ccc(C(C)(C)C)cc1	n	n	40.1	n	n	n
N#CC1(NC(=O)COc2ccccc2[N+](=O)[O-])CCCCC1	n	n	n	n	n	n
O=C(NCC1CCCO1)c1cccc(S(=O)(=O)Nc2ccc(F)cc2)c1 (stereo not drawn)	n	n	n	n	25	n
Cc1ccc(-c2cc(C(F)F)n3ncc(C(=O)N4CCCc5ccccc54)c3n2)cc1	n	n	n	n	n	n
C=CCn1c(SCC(=O)c2ccc(Cl)s2)nc2ccccc2c1=O	n	n	n	n	n	n
O=C(O)COc1ccccc1/C=N/NC(=O)CN1CCN(S(=O)(=O)c2ccc(Br)cc2)CC1	n	n	27.2	n	n	n
CCOC(=O)C1=C(COC(=O)c2ccc(Cl)c(S(=O)(=O)N3CCOCC3)c2)NC(=O)NC1C (stereo not drawn)	x	x	n	n	x	n
CCOC(=O)N1CCN(S(=O)(=O)c2ccc(Cl)cc2)CC1	n	n	n	n	n	n
Nc1[nH]n2c(=O)cc(-c3ccccc3)nc2c1N=Nc1ccc(S(N)(=O)=O)cc1	n	16	n	n	n	n
O=C(O)c1ccc(N=N/C(=N\Nc2ccc(C(=O)O)cc2)c2ccccc2)cc1	n	n	n	n	27	n
CC(=O)c1coc2c1cc(O)c1ccccc12	n	n	n	n	n	n
COc1ccc(NC(=O)CNC(=O)c2ccco2)cc1S(=O)(=O)Nc1cc(C)ccc1Br	x	x	n	n	n	n
O=C(NC1CCN(C(=S)NCc2ccco2)CC1)c1cccc(F)c1	n	n	n	n	n	n
CCOC(=O)c1sc(NC(=O)CCN2C(=O)c3cccc([N+](=O)[O-])c3C2=O)c(C(=O)OCC)c1C	n	n	n	n	n	n
O=C(Oc1cc2oc(=O)cc(-c3ccccc3)c2cc1Cl)C1CCCCC1	n	n	47.4	n	n	n
SMILES	PP5 primary	PP1 inh	PAFAH1B2 FP inh	PAFAH1B3 inh	pPAFAH inh	PAFAH2 FP inh
O=C(NCc1cccs1)c1cccc(Nc2nc3ccc(Br)cc3[nH]2)c1	n	n	27	32	n	n
CC(C)CNC(=S)NNC(=O)c1csc2c1CCCC2	n	n	n	n	n	n
C=CCn1c(SCc2ccc(Cl)cc2)nc2c1c(=O)[nH]c(=O)n2C	n	n	25	n	n	n
CCC(=O)NCc1c(C)c(C)n(Cc2ccccc2)c1-n1cccc1	n	n	28	n	n	n
CCn1cnc2cc(NCc3ccc(Cl)cc3)ccc21	n	n	32	n	n	n
Cc1cc2c(cc1S(=O)(=O)Nc1ccc(OC(F)(F)F)cc1)OCC(=O)N2	n	n	n	n	34.1	n
